# A selection: hits, their analogues and other compounds. The true share with any hit is near 6.9%.
# VDR inhibitor: Inhibitors of the vitamin D receptor (VDR): qHTS; 400,000 tested, 0.93% active; AID 504847, 2011; Potency, µM, for inactives: max response, negative = inhibition, hits mostly inhibitors; VDR-SRC2-3 peptide fluorescence polarization, 2 h; note: % is set by controls: 0 for no effect and ±100 for the full control effect
#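 After 23 nl compound addition and a short centrifugation, plates sat for 2 hours at ambient temperature; polarization of fluorescence then indicated loss of VDR binding to peptide SRC2-3.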
# PLK1 PBD block: qHTS for Inhibitors of PLK1-PDB (polo-like kinase 1 - polo-box domain): Primary Screen. Serine/threonine-protein kinase PLK1 (Homo sapiens), P53350. Plk1 PBD binding of FITC phosphopeptide, fluorescence polarization. Potency, µM, without a hit: max response, negative = inhibition, usual class: inhibitors. 360,000 tested, 2.8% active; note: series mostly up to about 57 µM; % is set by controls: 0 for no effect and ±100 for the full control effect; nearly all actives have a fitted effect of over 65% in size
# HP1b chromo inh: HTS for Inhibitors of HP1-beta Chromodomain Interactions with Methylated Histone Tails; Potency, µM (doses to about 114 µM), for inactives: at the highest dose activity change, negative = inhibition, usual class: inhibitors; 390,000 tested, 0.56% active; AlphaScreen HP1-beta / biotin-H3K9me3 peptide binding; AID 540317, 2011; note: nearly all actives have a fitted effect of over 70% in size
#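 HP1-beta protein (50 nM final) preincubated 30 min at room temperature with biotinylated H3(1-18)K9me3 peptide (50 nM) in PBS pH 7.4, 0.01% Tween-20, then compound added for 30 min. AlphaScreen streptavidin donor/nickel chelate acceptor beads (10 ug/mL final), 30 min dark, luminescence read.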
# BAZ2B block: qHTS Assay for Inhibitors of BAZ2B; AlphaScreen BAZ2B-H3K14Ac peptide displacement; 360,000 tested, 4.4% active; Bromodomain adjacent to zinc finger domain protein 2B (Homo sapiens), Q9UIF8; AID 504333, 2011; Potency, µM (highest dose often 114 µM), for inactives: top-dose activity change, negative = inhibition, usual class: inhibitors; note: % is set by controls: 0 for no effect and ±100 for the full control effect; nearly all actives have a fitted effect of over 60% in size
#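 Multi-concentration screen (max 110 uM) measuring displacement of acetylated histone H3 peptide from BAZ2B by AlphaScreen, using 50 nM protein, 50 nM peptide and 10 ug/mL streptavidin donor plus Ni-chelate acceptor beads.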
# L3MBTL1 inh: qHTS Assay for the Inhibitors of L3MBTL1; Lethal(3)malignant brain tumor-like protein 1 (Homo sapiens), Q9Y468; AlphaScreen L3MBTL1–H3K9me1 peptide binding; Potency, µM (doses to about 57.1 µM), inactives show at the highest dose activity, negative = inhibition, actives largely listed as inhibitors; 230,000 tested, 0.66% active; AID 485360, 2010; note: % is set by controls: 0 for no effect and ±100 for the full control effect; nearly all actives have a fitted effect of over 60% in size
#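 Read-out is AlphaScreen signal from streptavidin donor and nickel chelate acceptor beads (10 ug/mL final each) bridging L3MBTL1 (50 nM) and biotinylated K9-monomethylated H3(1-15) peptide (75 nM), after 30 min compound exposure at room temperature.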
# JMJD2A Tudor inh: qHTS Assay for Inhibitors of JMJD2A-Tudor Domain | AlphaScreen JMJD2A-Tudor / H3K4me3 peptide binding | 390,000 tested, 4.4% active | Lysine-specific demethylase 4A (Homo sapiens), O75164 | Potency, µM (titrated, usually from 114 µM), for the others: top-dose activity change, negative = inhibition, actives largely listed as inhibitors | AID 504339, 2011; note: % is set by controls: 0 for no effect and ±100 for the full control effect; nearly all actives have a fitted effect of over 50% in size
# Active calls of the source: *; u = inconclusive; x = no result given; [ ] = another dose, or the depositor's remark. Calls come from the whole dose curve; as a rule, active = well fitted curve in the direction sought with a large enough effect; inconclusive = small, poorly fitted or top-dose-only effect, or another doubt; inactive = no such curve, though single readings can be large; an effect the other way counts as inactive or inconclusive. Potency is the fitted concentration of half-maximal effect.
SMILES,VDR inhibitor,PLK1 PBD block,HP1b chromo inh,BAZ2B block,L3MBTL1 inh,JMJD2A Tudor inh
CC1=C(C(N)=O)N2C(=O)[C@@H](NC(=O)Cc3ccccc3)C2SC1 (stereo partly specified),-14%,x,x,x,x,x
Cc1ccc(NC(=O)CSc2nc(NS(=O)(=O)c3ccccc3)cc(=O)[nH]2)cc1,12%,-10%,-18%,u,x,50µM*
CCOc1ccc(NS(=O)(=O)c2ccc3[nH]c4c(c3c2)CCCCC4)cc1,13%,x,-14%,-27%[57.1 µM],x,28µM*
Oc1ccc(/C=N/N(Cc2ccccc2)c2ccccc2)c(O)c1O,2%,u,u,28µM*,x,56µM*
O=C(NCCc1cccnc1)c1cc(COc2ccc(F)cc2F)on1,0%,-1%,44%,-20%,x,-2%
CCOC(=O)c1c(-c2ccccc2)csc1NC(=O)C(C)NCCCN1CCOCC1 (stereo unspecified),2%,-4%,u,40µM*,-17%,50µM*
O=C(NCCO)Nc1ccc2nsnc2c1,-14%,-13%,27%,-3%,u,-3%
O=C1NN(c2ccc(Br)cc2)C(=O)/C1=C\c1ccc(O)cc1O,-2%,30µM*,u,u,-10%,u
COc1cccc(CSc2nc3n(n2)C(CC(C)C)C(C(=O)Nc2ccccc2C)=C(C)N3)c1 (stereo unspecified),15%,x,-12%,-5%,x,-20%
Cc1ccc(C(=O)C2=C(O)C(=O)N(Cc3ccco3)C2c2cccc(Br)c2)o1 (stereo unspecified),-15%,-18%,-2%,u,x,u
CNCCCOc1ccc(C)cc1OC,-5%,-10%,-37%,40µM*,49%,1.6µM*
COc1cccc(C(=O)N(Cc2ccco2)Cc2cc3cccc(C)c3[nH]c2=O)c1,-8%,-2%,27%,3%,1%,-9%
c1ccc2oc(-c3nn4c(Cn5cnc6ccccc65)nnc4s3)cc2c1,-18%,u,41%,x,x,-22%
O=C(O)C(c1ccccc1)N1C(=O)/C(=C\c2ccc(O)c(O)c2)SC1=S (stereo unspecified),-12%,-16%,25µM*,8.9µM*,x,20µM*
Cc1ccc(N=C2NC(=O)/C(=C/c3cccn3C)S2)cc1C,-1%,-7%,10%,-13%,-8%,-25%
S=C(NCCc1ccccc1)NN=C1CCCCCC1,-4%,27µM*,-19%,u,-28%,-30%
NC1=NC(=O)C(Cc2ccc(F)cc2)S1 (stereo unspecified),-15%,24µM*,11%,-1%,-6%,-26%
COc1cc2[nH]c(Cl)c([N+](=O)[O-])c2cc1OC,u,-19%,-18%,56µM*,x,u
OC(CN1CCOCC1)c1ccc(F)cc1 (stereo unspecified),-24%,-11%,u,50µM*,-6%,20µM*
COc1ccc(OCc2cc(C3Nc4ccccc4C(=O)N3Cc3ccccc3)ccc2OC)cc1 (stereo unspecified),x,x,x,x,x,-20%
CC(=O)OC1C2CCC1C([N+]1(C)CCCCC1)CC2 (stereo unspecified),-8%,-21%,71µM*,-26%,x,25µM*
CS(=O)c1ccccc1-c1nc(-c2cccc(Cl)c2)no1 (stereo unspecified),-9%,27µM*,-2%,3%,19%,35µM*
CC1(C)OC(c2ccccc2)=C/C(=C\C=N\NC(=O)c2ccncc2)O1,9%,2%,7%,71µM*,-29%,-29%
Cc1nc(C(C)NC(=O)c2ccc(OC3CCN(Cc4ccccn4)CC3)cc2)c(C)s1 (stereo unspecified),1%,-14%,59%,79µM*,x,-34%
O=C(CSc1nnc(SCc2ccccc2)s1)N/N=C/C=C/c1ccccc1[N+](=O)[O-],-1%,-16%,1%,-22%,-6%,-16%
SMILES,VDR inhibitor,PLK1 PBD block,HP1b chromo inh,BAZ2B block,L3MBTL1 inh,JMJD2A Tudor inh
CCCSc1cc(NCCOC(=O)CCC)c([N+](=O)[O-])c2nonc12,u,17µM*,-23%,-37%,-15%,-32%
CC1=C(SCCC#N)S/C(=C2\SC(C)=C(SCCC#N)S2)S1,-100%,12µM*,u,-32%,-15%,56µM*
O=C(CNC(=O)c1ccccc1F)NCCOc1ccccc1Cl,-9%,27µM*,0%,-8%,9%,-9%
CN1CCN(CC(=O)N2c3ccc(S(=O)(=O)NCCNC(=O)OC(C)(C)C)cc3C(=O)Nc3cccnc32)CC1,9%,x,u,x,x,14µM*
Cc1nn2c(=S)[nH]nc2[nH]c1=O,0%,u,-16%,x,6%,28µM*
Cc1ccc(S(=O)(=O)Nc2cccc3ccc[n+](C)c23)cc1,x,x,x,x,x,50µM*
CN1C=CC=C/C1=C1\SC(=S)N(C2CCCCC2)C1=O,-21%,-5%,-54%,40µM*,-30%,40µM*
COc1cccc2c1OC(=O)CC2c1ccc(C)cc1 (stereo unspecified),7%,x,x,x,x,x
COc1ccc(/C=C/C(=O)NCCCN2CCCCCC2)cc1,6%,-5%,13%,-26%,x,u
Cc1ccc(NC(=O)N2CCN(Cc3ccc4c(c3)OCO4)CC2)cc1,u,-11%,1%,5%,x,-10%
Clc1ccc2ccc3cccnc3c2n1,-14%,-10%,-9%,41%,x,-11%
COC(=O)c1ccc(C2Nc3c(C)cccc3-c3cc(C)nn32)cc1 (stereo unspecified),-9%,x,20%,-22%,x,-20%
CCCNC(=O)CNC(=O)c1ccc(C#N)cc1,-25%,-8%,24%,x,-4%,-14%
Cc1ccc(CN2CCN(C3CCN(S(=O)(=O)N(C)C)CC3)C(=O)C2=O)cc1,8%,x,18%,-6%,x,-13%
CCOc1ccc(NC(=O)c2oc3ccccc3c2NC(=O)c2ccc(OC)cc2OC)cc1,0%,x,59%,-27%,x,-7%
CCN(CC(=O)Nc1ccc([N+](=O)[O-])cc1OC)c1ccccc1,5%,0%,-12%,u,-9%,-33%

# Assay outcomes from PubChem.
